Data from the supplement of paper PMC10849652.
Targets with a hit are over-represented here; the source holds about 7,900 in all. About 0.6% of all pairs of compound and target were hits.

Experiments:
Experiment in all cases: log2 fold change, soluble protein after heating vs DMSO (PISA); higher = thermal stabilisation; K562 cells, 10 uM, 30 min; active = over 0.2 and 3.5 SD of the protein, either way, in both replicates (recomputed)
[1] = compound: COC1=CC=C(C=C1)CN2C=CC3=C2C=C(C=C3)C(=O)NO
Summary of the method: (§1)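 Soluble protein was quantified by TMTpro 16plex LC-MS/MS after channel sums were equalised. It was obtained as the supernatant after 21,000xg for 90 min from pooled aliquots of K562 cells (2×10^6 cells/mL, 10 μM compound, 30 min) heated for 3 min across 48°C-58°C and extracted in PBS with 0.5% NP-40 at 4°C. Thermal stability values are relative to control samples and come from duplicates. They are given as log2 fold changes.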

[2] = compound: CON(C)C(=O)N1N=C(c2cc(F)ccc2F)S[C@@]1(CCCN)c1ccccc1 [filanesib]
Summary of the method: as §1

[3] = compound: CO[C@H]1C[C@@H]2CC[C@@H](C)[C@@](O)(O2)C(=O)C(=O)N2CCCC[C@H]2C(=O)O[C@H]([C@H](C)C[C@@H]2CC[C@H](n3cnnn3)[C@H](OC)C2)CC(=O)[C@H](C)/C=C(\C)[C@@H](O)[C@@H](OC)C(=O)[C@H](C)C[C@H](C)/C=C/C=C/C=C/1C [zotarolimus]
Summary of the method: as §1

[4] = compound: COc1cc(C(=O)O)ccc1NC(=O)[C@@H]1N[C@@H](CC(C)(C)C)[C@](C#N)(c2ccc(Cl)cc2F)[C@H]1c1cccc(Cl)c1F [idasanutlin]
Summary of the method: as §1

[5] = compound: COc1cc(Nc2ncc3c(n2)-c2ccc(Cl)cc2C(c2c(F)cccc2OC)=NC3)ccc1C(=O)O [alisertib]
Summary of the method: as §1

[6] = compound: COc1cc2nc(-c3cc(F)ccc3O)nc(N[C@@H]3CNC[C@H]3C(C)(C)O)c2cc1OC
Summary of the method: as §1

[7] = compound: COc1cc2ncnc(Nc3ccc(F)c(Cl)c3)c2cc1OCCCN1CCOCC1 [gefitinib]
Summary of the method: as §1

[8] = compound: COc1cccc2cc(-c3nc([C@H]4CC[C@H](C(=O)O)CC4)n4ncnc(N)c34)[nH]c12
Summary of the method: as §1

[9] = compound: CS(=O)(=O)CCNCc1ccc(-c2ccc3ncnc(Nc4ccc(OCc5cccc(F)c5)c(Cl)c4)c3c2)o1 [lapatinib]
Summary of the method: as §1

[10] = compound: CS(=O)(=O)N1CCN(Cc2cc3nc(-c4cccc5[nH]ncc45)nc(N4CCOCC4)c3s2)CC1 [pictilisib]
Summary of the method: as §1

[11] = compound: CS(=O)(=O)c1ccc(-c2cnc(N)c(C(=O)Nc3ccccc3)n2)cc1
Summary of the method: as §1

[12] = compound: C[C@@H](Oc1cc(-c2cnn(C3CCNCC3)c2)cnc1N)c1c(Cl)ccc(F)c1Cl [crizotinib]
Summary of the method: as §1

[13] = compound: C[C@@H]1COCCN1C2=NC(=NC(=C2)C3(CC3)S(=O)(=O)C)C4=C5C=CNC5=CC=C4
Summary of the method: as §1

[14] = compound: C[C@H](C1=CC=C(C=C1)C(=O)NC2=C3C=CNC3=NC=C2)N
Summary of the method: as §1

[15] = compound: C[C@H](Nc1ncnc2nc[nH]c12)c1cc2cccc(Cl)c2c(=O)n1-c1ccccc1 [duvelisib]
Summary of the method: as §1

[16] = compound: Cc1cc(Nc2cc(CN3CCOCC3)c3nc(C)c(Cc4ccc(Cl)cc4F)n3n2)n[nH]1 [gandotinib]
Summary of the method: as §1

[17] = compound: Cc1cc(Nc2cc(N3CCN(C)CC3)nc(Sc3ccc(NC(=O)C4CC4)cc3)n2)n[nH]1 [tozasertib]
Summary of the method: as §1

[18] = compound: Cc1cc(SCc2sc(-c3ccc(C(F)(F)F)cc3)nc2C)ccc1OCC(=O)O
Summary of the method: as §1

[19] = compound: Cc1ccc(-n2nc(C(C)(C)C)cc2NC(=O)Nc2ccc(OCCN3CCOCC3)c3ccccc23)cc1 [doramapimod]
Summary of the method: as §1

[20] = compound: Cc1ccc(C(=O)N(CCCN)[C@@H](c2nc3cc(Cl)ccc3c(=O)n2Cc2ccccc2)C(C)C)cc1 [ispinesib]
Summary of the method: as §1

Measured: log2 fold change

SYMPK (UniProt Q92797)
UniProt Q92797, sequence (Q92797 whole entry, looked up): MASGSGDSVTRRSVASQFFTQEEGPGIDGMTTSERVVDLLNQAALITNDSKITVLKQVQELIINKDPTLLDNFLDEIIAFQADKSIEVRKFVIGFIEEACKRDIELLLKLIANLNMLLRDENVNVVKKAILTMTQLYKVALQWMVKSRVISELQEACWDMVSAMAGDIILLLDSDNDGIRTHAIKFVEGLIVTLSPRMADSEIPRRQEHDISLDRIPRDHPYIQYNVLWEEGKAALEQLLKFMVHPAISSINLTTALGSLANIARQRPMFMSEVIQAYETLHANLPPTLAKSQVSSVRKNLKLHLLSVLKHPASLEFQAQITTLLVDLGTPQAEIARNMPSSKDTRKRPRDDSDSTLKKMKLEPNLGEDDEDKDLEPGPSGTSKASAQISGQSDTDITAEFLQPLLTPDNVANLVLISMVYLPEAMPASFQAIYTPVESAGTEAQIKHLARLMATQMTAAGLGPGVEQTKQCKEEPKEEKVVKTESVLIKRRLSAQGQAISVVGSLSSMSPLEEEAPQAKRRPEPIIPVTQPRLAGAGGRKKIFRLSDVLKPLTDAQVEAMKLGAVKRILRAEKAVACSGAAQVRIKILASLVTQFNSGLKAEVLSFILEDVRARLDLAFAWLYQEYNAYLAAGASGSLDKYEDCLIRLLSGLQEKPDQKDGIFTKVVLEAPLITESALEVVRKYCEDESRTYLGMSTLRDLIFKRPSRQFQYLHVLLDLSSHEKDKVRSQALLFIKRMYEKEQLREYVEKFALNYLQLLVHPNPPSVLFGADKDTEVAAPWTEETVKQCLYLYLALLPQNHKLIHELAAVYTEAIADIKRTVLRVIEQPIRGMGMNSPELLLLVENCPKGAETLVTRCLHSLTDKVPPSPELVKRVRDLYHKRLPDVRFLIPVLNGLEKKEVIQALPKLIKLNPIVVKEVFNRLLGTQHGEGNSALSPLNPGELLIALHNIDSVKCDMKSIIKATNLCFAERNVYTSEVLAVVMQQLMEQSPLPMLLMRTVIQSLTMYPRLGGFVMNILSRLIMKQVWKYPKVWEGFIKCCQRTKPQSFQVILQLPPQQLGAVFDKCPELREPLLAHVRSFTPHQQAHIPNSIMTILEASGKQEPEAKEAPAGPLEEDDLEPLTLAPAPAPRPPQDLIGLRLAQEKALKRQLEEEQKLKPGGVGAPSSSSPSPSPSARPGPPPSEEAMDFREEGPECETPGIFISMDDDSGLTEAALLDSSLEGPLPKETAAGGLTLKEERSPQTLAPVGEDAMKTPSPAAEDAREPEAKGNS
inactive: [1] 0.069 | [2] -0.102 | [3] 0.07 | [4] -0.127 | [5] 0.047 | [6] 0.036 | [7] 0.107 | [8] 0.025 | [9] -0.045 | [10] 0.155 | [11] -0.031 | [12] -0.189 | [13] 0.046 | [14] -0.026 | [15] 0.077 | [16] -0.155 | [17] 0.054 | [18] 0.235 | [19] -0.09 | [20] -0.023

STK11IP (UniProt Q8N1F8)
UniProt Q8N1F8, sequence (Q8N1F8 whole entry, looked up): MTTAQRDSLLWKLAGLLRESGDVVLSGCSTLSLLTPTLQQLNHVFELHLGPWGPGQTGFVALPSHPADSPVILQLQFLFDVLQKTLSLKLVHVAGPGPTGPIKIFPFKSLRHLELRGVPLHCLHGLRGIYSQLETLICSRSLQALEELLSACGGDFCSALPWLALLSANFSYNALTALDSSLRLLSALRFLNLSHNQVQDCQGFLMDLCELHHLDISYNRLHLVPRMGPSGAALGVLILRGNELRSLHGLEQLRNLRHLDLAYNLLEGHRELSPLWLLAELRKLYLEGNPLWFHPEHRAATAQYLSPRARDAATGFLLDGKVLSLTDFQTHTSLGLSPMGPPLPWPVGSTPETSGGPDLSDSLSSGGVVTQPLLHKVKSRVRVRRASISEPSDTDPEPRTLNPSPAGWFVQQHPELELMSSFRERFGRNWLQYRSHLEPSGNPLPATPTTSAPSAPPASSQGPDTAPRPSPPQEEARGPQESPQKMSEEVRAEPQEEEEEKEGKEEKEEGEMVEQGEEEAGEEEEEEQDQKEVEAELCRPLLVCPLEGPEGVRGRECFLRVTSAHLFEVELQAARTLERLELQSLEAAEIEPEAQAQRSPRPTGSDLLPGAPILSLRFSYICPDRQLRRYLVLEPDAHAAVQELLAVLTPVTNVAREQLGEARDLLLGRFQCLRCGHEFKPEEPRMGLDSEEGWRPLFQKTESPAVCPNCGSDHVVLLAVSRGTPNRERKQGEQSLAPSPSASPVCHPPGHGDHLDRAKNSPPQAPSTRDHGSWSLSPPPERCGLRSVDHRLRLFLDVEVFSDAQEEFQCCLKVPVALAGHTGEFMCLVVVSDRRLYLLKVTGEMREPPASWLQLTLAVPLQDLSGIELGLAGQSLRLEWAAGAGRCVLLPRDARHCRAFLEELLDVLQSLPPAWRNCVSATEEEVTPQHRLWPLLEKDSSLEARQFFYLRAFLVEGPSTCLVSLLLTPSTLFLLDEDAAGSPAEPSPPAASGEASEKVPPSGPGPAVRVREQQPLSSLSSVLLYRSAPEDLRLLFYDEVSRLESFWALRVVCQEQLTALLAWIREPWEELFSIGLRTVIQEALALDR
inactive: [1] -0.029 | [2] 0.042 | [3] 0.195 | [4] 0.044 | [5] -0.131 | [6] -0.172 | [7] -0.072 | [8] -0.139 | [9] -0.088 | [10] 0.117 | [11] -0.21 | [13] -0.078 | [14] -0.124 | [15] -0.089 | [16] -0.002 | [17] -0.042 | [18] 0.021 | [19] 0.006
active: [12] -0.869

SMG1 (UniProt Q96Q15)
inactive: [1] -0.142 | [2] 0.061 | [3] -0.001 | [4] -0.038 | [5] -0.002 | [6] 0.055 | [7] 0.008 | [8] -0.047 | [9] 0.003 | [10] 0.018 | [11] 0.04 | [12] 0.012 | [13] -0.083 | [14] 0.016 | [15] 0.02 | [16] -0.024 | [17] -0.013 | [18] 0.098 | [19] 0.051 | [20] 0.033

SRSF10 (UniProt O75494)
UniProt O75494, sequence (O75494 whole entry, looked up): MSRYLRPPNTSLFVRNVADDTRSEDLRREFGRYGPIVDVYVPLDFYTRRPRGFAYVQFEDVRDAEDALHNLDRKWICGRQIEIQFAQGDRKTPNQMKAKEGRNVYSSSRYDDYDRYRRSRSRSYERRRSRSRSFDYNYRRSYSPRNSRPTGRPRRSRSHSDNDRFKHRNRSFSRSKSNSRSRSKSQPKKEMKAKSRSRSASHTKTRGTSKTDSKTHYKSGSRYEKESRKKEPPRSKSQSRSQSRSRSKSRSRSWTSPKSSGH
inactive: [1] -0.102 | [2] 0.424 | [3] -0.157 | [4] 0.388 | [5] -0.099 | [6] -0.169 | [7] -0.009 | [8] -0.056 | [9] 0.101 | [10] -0.042 | [11] -0.176 | [12] 0.153 | [13] -0.539 | [14] 0.259 | [15] -0.139 | [16] 0.183 | [17] 0.095 | [18] 0.036 | [19] 0.222 | [20] -0.172

STARD3 (UniProt Q14849)
UniProt Q14849, sequence (Q14849 whole entry, looked up): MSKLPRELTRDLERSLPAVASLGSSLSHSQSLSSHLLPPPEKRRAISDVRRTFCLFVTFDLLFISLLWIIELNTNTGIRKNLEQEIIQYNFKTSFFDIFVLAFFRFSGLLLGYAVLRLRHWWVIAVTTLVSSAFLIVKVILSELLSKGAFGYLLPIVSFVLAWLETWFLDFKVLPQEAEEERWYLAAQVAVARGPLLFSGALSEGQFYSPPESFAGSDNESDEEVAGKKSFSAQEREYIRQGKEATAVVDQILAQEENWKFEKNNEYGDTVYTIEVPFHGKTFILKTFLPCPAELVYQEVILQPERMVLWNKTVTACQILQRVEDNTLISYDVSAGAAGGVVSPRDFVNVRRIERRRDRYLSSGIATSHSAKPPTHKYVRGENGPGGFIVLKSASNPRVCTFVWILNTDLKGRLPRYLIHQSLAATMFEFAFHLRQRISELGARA
inactive: [1] 0 | [2] -0.147 | [3] -0.004 | [4] 0.109 | [5] 0.018 | [6] 0.038 | [7] 0.075 | [8] 0.035 | [9] 0.043 | [10] -0.047 | [11] 0.017 | [13] 0.194 | [14] -0.043 | [15] 0.065 | [16] 0.098 | [17] -0.06 | [18] -0.015 | [19] 0.043
active: [12] -0.36 | [20] -0.559

SMARCA5 (UniProt O60264)
UniProt O60264, sequence (O60264 whole entry, looked up): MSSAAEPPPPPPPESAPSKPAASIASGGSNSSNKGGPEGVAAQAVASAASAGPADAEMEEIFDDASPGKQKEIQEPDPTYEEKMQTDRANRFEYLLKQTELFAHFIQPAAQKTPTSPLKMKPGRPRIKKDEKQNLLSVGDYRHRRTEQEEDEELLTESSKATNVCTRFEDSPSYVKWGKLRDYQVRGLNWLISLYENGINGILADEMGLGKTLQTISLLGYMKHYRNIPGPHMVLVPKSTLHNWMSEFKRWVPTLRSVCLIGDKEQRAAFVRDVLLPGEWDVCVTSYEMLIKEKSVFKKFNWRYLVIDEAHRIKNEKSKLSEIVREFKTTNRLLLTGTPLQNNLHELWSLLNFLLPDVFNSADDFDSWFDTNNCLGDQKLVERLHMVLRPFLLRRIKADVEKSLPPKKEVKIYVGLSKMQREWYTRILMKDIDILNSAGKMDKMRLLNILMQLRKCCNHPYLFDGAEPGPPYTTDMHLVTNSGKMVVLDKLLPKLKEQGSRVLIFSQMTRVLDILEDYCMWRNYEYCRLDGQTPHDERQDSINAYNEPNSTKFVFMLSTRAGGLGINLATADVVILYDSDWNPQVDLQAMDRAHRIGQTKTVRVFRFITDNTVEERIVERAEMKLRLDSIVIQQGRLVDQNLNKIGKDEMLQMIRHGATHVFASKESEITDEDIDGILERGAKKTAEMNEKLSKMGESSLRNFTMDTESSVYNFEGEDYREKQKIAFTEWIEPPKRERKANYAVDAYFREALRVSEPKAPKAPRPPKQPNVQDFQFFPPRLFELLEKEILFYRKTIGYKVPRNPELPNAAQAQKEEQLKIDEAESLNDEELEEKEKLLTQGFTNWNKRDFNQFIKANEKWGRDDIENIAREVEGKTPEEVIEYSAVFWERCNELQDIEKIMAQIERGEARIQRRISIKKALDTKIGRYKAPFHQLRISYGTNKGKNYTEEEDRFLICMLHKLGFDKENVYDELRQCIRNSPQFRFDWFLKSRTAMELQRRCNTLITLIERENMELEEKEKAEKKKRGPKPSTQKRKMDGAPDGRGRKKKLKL
inactive: [1] 0.047 | [2] 0.047 | [3] 0.043 | [4] 0.059 | [5] -0.064 | [6] -0.049 | [7] 0.073 | [8] -0.144 | [9] -0.017 | [10] 0.004 | [11] -0.004 | [12] -0.073 | [13] 0.273 | [14] 0.161 | [15] 0.025 | [16] -0.045 | [17] 0.154 | [18] 0.127 | [19] -0.052 | [20] -0.012

SUMO1 (UniProt P63165)
UniProt P63165, sequence (P63165 whole entry, looked up): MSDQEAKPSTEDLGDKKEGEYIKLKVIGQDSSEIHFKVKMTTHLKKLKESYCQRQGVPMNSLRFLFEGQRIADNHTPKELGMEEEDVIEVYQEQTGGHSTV
inactive: [1] -0.363 | [2] 0.102 | [3] -0.183 | [4] -0.099 | [5] -0.052 | [7] 0.004 | [8] 0.055 | [10] 0.006 | [11] -0.125 | [12] 0.06 | [13] -0.045 | [14] 0.176 | [15] -0.137 | [16] 0.064 | [17] 0 | [18] -0.039 | [19] -0.038 | [20] 0.039
active: [6] -0.507 | [9] 0.549

STAT5B (UniProt P51692)
UniProt P51692, sequence (P51692 whole entry, looked up): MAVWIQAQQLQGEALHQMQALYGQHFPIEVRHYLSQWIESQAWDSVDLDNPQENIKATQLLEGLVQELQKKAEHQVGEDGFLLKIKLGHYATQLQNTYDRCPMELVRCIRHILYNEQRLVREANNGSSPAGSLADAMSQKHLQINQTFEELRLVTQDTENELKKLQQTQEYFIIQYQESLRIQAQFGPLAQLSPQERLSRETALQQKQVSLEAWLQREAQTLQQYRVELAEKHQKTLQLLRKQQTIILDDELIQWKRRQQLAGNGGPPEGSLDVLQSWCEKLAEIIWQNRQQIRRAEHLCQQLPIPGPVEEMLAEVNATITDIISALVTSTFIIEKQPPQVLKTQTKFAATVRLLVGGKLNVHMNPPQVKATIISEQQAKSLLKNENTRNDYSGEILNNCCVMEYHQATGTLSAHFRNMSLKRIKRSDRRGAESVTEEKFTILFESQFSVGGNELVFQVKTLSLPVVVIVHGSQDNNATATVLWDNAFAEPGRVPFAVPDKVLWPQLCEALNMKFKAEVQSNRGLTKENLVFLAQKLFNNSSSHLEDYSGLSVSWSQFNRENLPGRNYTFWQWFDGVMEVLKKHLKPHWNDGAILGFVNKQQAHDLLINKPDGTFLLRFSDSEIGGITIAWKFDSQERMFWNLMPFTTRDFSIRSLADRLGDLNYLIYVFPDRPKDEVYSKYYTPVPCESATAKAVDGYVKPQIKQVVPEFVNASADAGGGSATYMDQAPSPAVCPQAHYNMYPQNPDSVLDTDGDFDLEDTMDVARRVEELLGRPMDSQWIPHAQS
inactive: [1] 0.13 | [2] -0.036 | [3] 0.112 | [4] 0.086 | [5] -0.038 | [6] -0.115 | [7] 0.046 | [8] -0.094 | [9] 0.029 | [10] -0.148 | [11] 0.119 | [12] -0.353 | [13] -0.037 | [14] -0.014 | [15] -0.164 | [16] -0.209 | [17] 0.129 | [18] 0.097 | [19] -0.09 | [20] -0.082
